Measured values: publication PMC5700166
Substitutions are numbered along the chain they refer to.

Experiments:
Assay in all cases: protein-binding microarray (PBM); PBM: ~300 nM protein, 6 mM HEPES pH 7.8, 80 mM KCl, 0.5 mM EDTA, 0.5 mM EGTA, 6% glycerol, 35 ng/ul poly-dIdC, 1% milk, 1 h, room temperature; Ap Aiptasia and Nv Nematostella (sea anemones) / Co Capsaspora / Aq Amphimedon (sponge) / Dm Drosophila / Hu human; RHD is the Rel homology domain; high values mean tight binding
Details in all cases: dsDNA, one strand shown
[1] = molecular target: T1, GST-Ap-NF-kB RHD (Exaiptasia pallida (Aiptasia), UniProt A0A913YAJ5 2-422)
T1 sequence: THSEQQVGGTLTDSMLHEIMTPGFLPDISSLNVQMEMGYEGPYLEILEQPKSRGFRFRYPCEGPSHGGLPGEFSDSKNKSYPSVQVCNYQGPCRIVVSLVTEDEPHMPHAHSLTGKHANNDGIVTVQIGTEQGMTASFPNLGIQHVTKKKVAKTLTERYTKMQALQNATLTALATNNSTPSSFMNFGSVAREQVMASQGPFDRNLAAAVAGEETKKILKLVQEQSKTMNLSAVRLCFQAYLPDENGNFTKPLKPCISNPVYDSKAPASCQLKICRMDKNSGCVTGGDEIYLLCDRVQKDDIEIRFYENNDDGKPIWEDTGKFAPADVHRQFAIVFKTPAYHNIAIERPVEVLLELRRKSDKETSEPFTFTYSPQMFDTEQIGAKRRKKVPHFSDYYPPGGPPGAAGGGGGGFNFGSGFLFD

[2] = molecular target: T2, GST-Nv-NF-kB (Cys allele) (Nematostella vectensis, UniProt E5G601 2-411)
T2 sequence: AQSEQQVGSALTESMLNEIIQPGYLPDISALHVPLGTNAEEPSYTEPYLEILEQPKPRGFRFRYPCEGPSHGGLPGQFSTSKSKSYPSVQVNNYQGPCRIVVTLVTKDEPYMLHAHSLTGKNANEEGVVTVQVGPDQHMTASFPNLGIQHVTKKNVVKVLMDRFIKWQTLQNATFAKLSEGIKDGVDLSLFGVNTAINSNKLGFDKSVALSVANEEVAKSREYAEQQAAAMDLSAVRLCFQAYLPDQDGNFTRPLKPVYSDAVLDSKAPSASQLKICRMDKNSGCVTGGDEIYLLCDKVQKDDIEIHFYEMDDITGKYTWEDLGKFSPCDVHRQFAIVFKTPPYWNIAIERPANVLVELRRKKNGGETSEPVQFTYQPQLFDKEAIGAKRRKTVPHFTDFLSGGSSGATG

[3] = molecular target: T3, GST-Nv-NF-kB (Ser allele) (Nematostella vectensis, UniProt A7UNT2 2-411)
T3 sequence: T2 sequence with Q21R, C66S, S207N, E215Q, V217A, E225K, A268E, D399E

[4] = molecular target: T4, GST-Co-NF-kB (Capsaspora owczarzaki, UniProt F1ARL5 200-546)
T4 sequence: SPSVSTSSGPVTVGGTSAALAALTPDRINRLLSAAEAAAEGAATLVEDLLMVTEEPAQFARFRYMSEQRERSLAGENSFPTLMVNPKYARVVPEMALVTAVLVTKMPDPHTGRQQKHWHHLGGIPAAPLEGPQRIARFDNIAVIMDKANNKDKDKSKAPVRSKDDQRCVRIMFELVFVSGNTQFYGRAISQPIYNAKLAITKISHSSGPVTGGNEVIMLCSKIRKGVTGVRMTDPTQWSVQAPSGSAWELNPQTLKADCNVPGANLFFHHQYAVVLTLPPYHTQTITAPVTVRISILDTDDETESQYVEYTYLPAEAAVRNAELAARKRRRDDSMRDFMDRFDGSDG

[5] = molecular target: T5, GST-Dm-Relish (Drosophila melanogaster, UniProt Q94527 99-473)
T5 sequence: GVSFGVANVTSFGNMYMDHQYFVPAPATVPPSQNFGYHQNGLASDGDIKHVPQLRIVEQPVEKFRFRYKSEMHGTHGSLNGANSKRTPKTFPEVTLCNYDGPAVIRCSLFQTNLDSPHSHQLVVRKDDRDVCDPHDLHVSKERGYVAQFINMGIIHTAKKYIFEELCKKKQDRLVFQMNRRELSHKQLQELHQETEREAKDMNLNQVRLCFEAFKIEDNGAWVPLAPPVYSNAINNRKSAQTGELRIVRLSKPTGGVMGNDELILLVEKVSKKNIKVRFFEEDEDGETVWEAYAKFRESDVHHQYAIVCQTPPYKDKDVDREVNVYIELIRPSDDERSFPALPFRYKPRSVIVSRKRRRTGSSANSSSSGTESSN

[6] = molecular target: T6, GST-Aq-NF-kB (Amphimedon queenslandica, UniProt A9Y5G7 2-389)
T6 sequence: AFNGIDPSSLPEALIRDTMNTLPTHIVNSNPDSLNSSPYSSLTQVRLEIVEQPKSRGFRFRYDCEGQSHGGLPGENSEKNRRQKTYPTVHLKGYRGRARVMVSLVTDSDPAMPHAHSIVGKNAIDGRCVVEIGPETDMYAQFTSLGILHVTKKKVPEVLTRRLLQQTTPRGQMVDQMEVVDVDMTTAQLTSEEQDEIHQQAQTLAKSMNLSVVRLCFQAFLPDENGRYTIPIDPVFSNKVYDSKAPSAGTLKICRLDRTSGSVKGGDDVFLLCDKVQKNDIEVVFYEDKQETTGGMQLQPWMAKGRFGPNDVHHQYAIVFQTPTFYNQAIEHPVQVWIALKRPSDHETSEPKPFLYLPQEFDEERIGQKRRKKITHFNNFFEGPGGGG

[7] = molecular target: GST-Hu-p50 (Homo sapiens, UniProt P19838 7-356)
GST-Hu-p50, sequence (P19838 7-356): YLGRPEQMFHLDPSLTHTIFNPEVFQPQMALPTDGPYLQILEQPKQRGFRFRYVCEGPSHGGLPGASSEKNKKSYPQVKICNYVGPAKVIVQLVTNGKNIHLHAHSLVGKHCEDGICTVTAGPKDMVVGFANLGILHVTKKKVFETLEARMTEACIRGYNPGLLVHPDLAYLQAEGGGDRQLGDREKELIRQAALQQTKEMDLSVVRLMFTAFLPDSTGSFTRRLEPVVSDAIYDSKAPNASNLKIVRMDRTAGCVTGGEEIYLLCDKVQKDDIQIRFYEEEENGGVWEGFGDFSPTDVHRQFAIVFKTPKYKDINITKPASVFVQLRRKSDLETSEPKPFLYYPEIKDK

Sequence	binding signal [1] [z-score]	binding signal [2] [z-score]	binding signal [3] [z-score]	binding signal [4] [z-score]	binding signal [5] [z-score]	binding signal [6] [z-score]	binding signal [7] [z-score]
CCGATTAACATCAGAAGTGGGAATGATGTTAATCGGGTCTTGATTCGCTTGACGCTGCTG	2.07	2	1.53	2.78	1.15	2.35	1.13
CCGATTAACATCAGGGAGAACCCTGATGTTAATCGGGTCTTGATTCGCTTGACGCTGCTG	4.28	3.85	1.28	1.72	4.39	6.47	2.75
CCGATTAACATCAAAATTTTCCCTGATGTTAATCGGGTCTTGATTCGCTTGACGCTGCTG	5.5	8.54	10.1	6.32	5.19	7.04	5.99
CCGATTAACATCACGAATTTCCCTGATGTTAATCGGGTCTTGATTCGCTTGACGCTGCTG	4.28	5.72	6.67	4.33	2.13	5.22	4.46
CCGATTAACATCACGGGGAAACCTGATGTTAATCGGGTCTTGATTCGCTTGACGCTGCTG	7.51	7.32	9.2	8.87	7.04	6.23	5.72
CCGATTAACATCAAATTTCCCTATGATGTTAATCGGGTCTTGATTCGCTTGACGCTGCTG	4.13	6.5	6.37	3.02	2.55	6.3	5.04
CCGATTAACATCAAGGGGGGAATTGATGTTAATCGGGTCTTGATTCGCTTGACGCTGCTG	7.34	7.02	7.25	7.24	5.11	5.89	6.3
CCGATTAACATCAAAATTCCCACTGATGTTAATCGGGTCTTGATTCGCTTGACGCTGCTG	3.89	5.68	5.15	4.31	5.55	4.54	4.27
CCGATTAACATCAAGACTCCCCCTGATGTTAATCGGGTCTTGATTCGCTTGACGCTGCTG	6.35	5.25	5.92	5.87	4.5	5.15	5.69
CCGATTAACATCAGGGGATTTAATGATGTTAATCGGGTCTTGATTCGCTTGACGCTGCTG	7.05	8.23	9.99	3.58	7.98	6	6.98
CCGATTAACATCAAAAGGGGATATGATGTTAATCGGGTCTTGATTCGCTTGACGCTGCTG	4.87	5.63	7.56	2.09	2.06	3.8	4.41
CCGATTAACATCAGGGGGAACCATGATGTTAATCGGGTCTTGATTCGCTTGACGCTGCTG	7.4	6.04	7.3	8.58	5.08	4.5	5.84
CCGATTAACATCAGGGAATCTTATGATGTTAATCGGGTCTTGATTCGCTTGACGCTGCTG	3.7	4.66	4.86	3.74	2.95	5.5	4.29
CCGATTAACATCAGGGGAAGTACTGATGTTAATCGGGTCTTGATTCGCTTGACGCTGCTG	7.14	8.22	9.13	5.32	10.7	7.89	6.9
CCGATTAACATCAAAGATTCCCCTGATGTTAATCGGGTCTTGATTCGCTTGACGCTGCTG	8.13	10.5	11.7	8.45	7.42	7.27	6.66
CCGATTAACATCAGATTTCCCCATGATGTTAATCGGGTCTTGATTCGCTTGACGCTGCTG	7.4	8.26	9.52	8.5	3.76	5.45	6.16
CCGATTAACATCAGAGAATTCCCTGATGTTAATCGGGTCTTGATTCGCTTGACGCTGCTG	5.32	7.57	7.07	2.8	4.51	6.73	5.27
CCGATTAACATCAGGGGCAGTACTGATGTTAATCGGGTCTTGATTCGCTTGACGCTGCTG	2.61	1.84	1.28	1.64	3.44	4.35	2.94
CCGATTAACATCAGGGGAATACATGATGTTAATCGGGTCTTGATTCGCTTGACGCTGCTG	6.98	8.02	7.97	6.18	6.02	5.87	5.42
CCGATTAACATCAAATAAGTCCCTGATGTTAATCGGGTCTTGATTCGCTTGACGCTGCTG	4.69	6.71	7	1.42	5.96	6.24	4.56
CCGATTAACATCAGGAGTTCCCCTGATGTTAATCGGGTCTTGATTCGCTTGACGCTGCTG	8.41	9.9	7.6	5.41	9.69	9.11	6.51
CCGATTAACATCAGGGGAACAAATGATGTTAATCGGGTCTTGATTCGCTTGACGCTGCTG	3.88	4.83	5.44	7.72	3.13	4.15	3.24
CCGATTAACATCAAGGGGAAATCTGATGTTAATCGGGTCTTGATTCGCTTGACGCTGCTG	8.38	9.53	12.2	7.59	6.04	6.89	7.08
CCGATTAACATCAAACTCCCCCCTGATGTTAATCGGGTCTTGATTCGCTTGACGCTGCTG	7.58	6.49	6.75	7.67	7.11	6.54	6.75
CCGATTAACATCAGGGAAAGCACTGATGTTAATCGGGTCTTGATTCGCTTGACGCTGCTG	3.61	4.73	3.86	2.69	6.76	6.5	3.98
